Compound activity: PubChem BioAssay, University of Kansas High Throughput Screening Laboratory
mHTT-CaM PPI inh = disrupts binding of mutant huntingtin to calmodulin. inhibition, % at 15 µM. AlphaScreen His-mHTT/GST-CaM binding, luminescence. 190,000 tested, 3.6% active. P42858;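 also: 0% = both proteins with DMSO and 100% = one protein alone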
Target sequence (P42858 whole entry, looked up, stated change not applied): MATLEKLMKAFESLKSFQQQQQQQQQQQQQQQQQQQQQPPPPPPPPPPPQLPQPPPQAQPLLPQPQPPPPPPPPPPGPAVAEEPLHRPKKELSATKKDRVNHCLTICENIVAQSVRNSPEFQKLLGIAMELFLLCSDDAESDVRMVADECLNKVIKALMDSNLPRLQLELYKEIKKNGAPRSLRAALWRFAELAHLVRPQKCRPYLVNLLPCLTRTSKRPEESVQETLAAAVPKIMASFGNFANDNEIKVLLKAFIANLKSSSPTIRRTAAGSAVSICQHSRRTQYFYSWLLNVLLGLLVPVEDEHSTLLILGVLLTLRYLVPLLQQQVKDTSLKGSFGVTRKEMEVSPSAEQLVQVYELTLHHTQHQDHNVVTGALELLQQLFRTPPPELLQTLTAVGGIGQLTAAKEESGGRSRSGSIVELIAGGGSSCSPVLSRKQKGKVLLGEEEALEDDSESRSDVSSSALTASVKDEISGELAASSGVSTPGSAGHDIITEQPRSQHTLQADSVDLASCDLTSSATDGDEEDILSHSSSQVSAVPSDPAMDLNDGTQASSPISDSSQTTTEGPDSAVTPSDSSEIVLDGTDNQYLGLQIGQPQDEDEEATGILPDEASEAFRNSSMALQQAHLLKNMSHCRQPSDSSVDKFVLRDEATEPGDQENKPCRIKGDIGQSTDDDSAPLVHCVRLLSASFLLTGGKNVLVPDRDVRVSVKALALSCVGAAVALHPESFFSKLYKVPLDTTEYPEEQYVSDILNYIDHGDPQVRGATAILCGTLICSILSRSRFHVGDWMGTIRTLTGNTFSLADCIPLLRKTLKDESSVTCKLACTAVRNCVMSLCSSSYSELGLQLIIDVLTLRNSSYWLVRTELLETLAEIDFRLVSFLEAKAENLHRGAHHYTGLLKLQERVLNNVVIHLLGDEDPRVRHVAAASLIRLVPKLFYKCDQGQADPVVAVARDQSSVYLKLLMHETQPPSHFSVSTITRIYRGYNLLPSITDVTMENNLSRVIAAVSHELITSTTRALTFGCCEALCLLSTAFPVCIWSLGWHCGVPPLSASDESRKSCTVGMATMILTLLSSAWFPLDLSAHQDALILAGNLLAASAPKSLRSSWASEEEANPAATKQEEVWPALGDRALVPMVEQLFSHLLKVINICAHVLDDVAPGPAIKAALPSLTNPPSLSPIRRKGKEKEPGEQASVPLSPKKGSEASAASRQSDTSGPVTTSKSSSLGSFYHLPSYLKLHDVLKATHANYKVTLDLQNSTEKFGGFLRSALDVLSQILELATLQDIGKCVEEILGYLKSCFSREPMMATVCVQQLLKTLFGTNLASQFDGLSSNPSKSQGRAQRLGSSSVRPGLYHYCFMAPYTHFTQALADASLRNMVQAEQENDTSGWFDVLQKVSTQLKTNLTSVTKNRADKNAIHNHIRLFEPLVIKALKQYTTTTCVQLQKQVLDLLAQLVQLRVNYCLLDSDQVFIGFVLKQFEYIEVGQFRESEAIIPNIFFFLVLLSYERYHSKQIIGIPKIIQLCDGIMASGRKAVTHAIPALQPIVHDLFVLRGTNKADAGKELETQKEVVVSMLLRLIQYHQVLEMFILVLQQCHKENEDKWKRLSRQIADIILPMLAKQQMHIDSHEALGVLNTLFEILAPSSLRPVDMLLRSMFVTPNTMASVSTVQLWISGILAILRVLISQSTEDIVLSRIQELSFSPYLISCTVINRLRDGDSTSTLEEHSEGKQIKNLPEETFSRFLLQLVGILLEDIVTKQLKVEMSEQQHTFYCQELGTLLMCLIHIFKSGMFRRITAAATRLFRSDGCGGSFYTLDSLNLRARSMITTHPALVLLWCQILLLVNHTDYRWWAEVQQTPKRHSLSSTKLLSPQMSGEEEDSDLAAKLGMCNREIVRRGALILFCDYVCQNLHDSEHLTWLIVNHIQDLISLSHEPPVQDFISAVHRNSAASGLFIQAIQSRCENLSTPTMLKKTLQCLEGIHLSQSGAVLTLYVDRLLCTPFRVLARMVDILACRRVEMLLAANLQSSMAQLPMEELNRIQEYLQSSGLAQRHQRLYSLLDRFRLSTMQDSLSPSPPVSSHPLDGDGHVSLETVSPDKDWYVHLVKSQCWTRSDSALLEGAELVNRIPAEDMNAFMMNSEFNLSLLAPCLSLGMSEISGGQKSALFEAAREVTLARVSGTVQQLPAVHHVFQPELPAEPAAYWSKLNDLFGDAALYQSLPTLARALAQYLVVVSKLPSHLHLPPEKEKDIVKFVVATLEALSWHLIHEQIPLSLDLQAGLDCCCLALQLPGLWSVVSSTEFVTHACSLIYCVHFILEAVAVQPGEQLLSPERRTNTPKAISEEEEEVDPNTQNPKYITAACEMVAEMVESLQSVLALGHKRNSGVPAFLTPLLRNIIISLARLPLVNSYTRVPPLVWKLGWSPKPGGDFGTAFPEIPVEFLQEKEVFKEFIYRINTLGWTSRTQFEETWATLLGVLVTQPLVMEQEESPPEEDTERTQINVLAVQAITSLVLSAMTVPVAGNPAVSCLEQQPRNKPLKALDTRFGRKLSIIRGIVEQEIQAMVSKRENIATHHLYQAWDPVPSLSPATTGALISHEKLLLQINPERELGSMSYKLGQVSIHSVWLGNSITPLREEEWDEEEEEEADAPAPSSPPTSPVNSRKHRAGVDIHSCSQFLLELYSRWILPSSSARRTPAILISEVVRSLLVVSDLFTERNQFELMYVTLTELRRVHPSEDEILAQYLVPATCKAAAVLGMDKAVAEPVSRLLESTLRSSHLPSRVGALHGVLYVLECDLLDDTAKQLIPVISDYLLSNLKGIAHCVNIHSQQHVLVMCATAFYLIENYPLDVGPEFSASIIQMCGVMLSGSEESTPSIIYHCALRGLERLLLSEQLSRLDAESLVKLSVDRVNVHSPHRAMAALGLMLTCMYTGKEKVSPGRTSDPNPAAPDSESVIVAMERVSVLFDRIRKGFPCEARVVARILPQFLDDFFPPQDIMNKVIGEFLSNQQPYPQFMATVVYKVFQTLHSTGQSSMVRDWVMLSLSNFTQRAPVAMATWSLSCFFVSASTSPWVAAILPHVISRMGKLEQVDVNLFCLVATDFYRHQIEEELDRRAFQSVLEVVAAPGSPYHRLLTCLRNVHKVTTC
Pf apPOL inh = Pf-apPOL DNA polymerase inhibition. Recombinant Pf-apPOL, molecular beacon fluorescence, 1.5 h. 210,000 tested, 0.25% active. AID 1794808. inhibition, % at 10 µM
* marks the source's active call; other numbers are inactive results; nt = no result given. Most compounds without a hit are left out; they make up all but 3.5% or so of the library. Rule as the data show it: active = inhibition above about 50%; inactive = the rest.

SMILES	mHTT-CaM PPI inh	Pf apPOL inh
COc1ccc(Nc2nc(Cl)nc(Nc3ccc(OC)c(OC)c3)n2)cc1OC	44.0	-5.5
O=C(C1CCN(CC2CC=CCC2)CC1)N1CCCC1 (stereo unspecified)	2.0	-2.6
Cc1csc(=NC(=O)c2ccccc2)n1Cc1ccco1	6.0	-0.3
O=C(Nc1ccc(-c2ccc(NC(=O)Nc3cccnc3)cc2)cc1)Nc1cccnc1	10.0	3.3
FC(F)(F)c1cccc(N=Cc2c(-c3ccccc3)nc3n2CCS3)c1	nt	-13.5
Cc1ccccc1Nc1nccc(C2CCCN(C(=O)c3ccoc3)C2)n1 (stereo unspecified)	20.3	-4.5
COc1cccc(C=C2Oc3c(ccc4c3CN(Cc3ccccn3)CO4)C2=O)c1	99.3*	-32.9
CC(=O)NCC(=O)NC(C(=O)Nc1ccc2c(c1)OCO2)c1ccc(C)cc1 (stereo unspecified)	5.0	-3.8
COc1ccccc1C(NC(=O)Cc1ccccc1)c1ccc2cccnc2c1O (stereo unspecified)	35.0	-4.4
CCc1cc(-c2n[nH]c(C)c2Oc2ccc(F)cc2)c(O)cc1O	100.2*	8.5
O=C(NCc1ccco1)C1CCN(Cc2cc3ccccc3n2Cc2ccccc2)CC1	73.2*	3.2
Cn1nc(C(=O)NCc2ccccc2)c2c1CCN(C(=O)c1c(F)cccc1F)C2	1.7	3.9
O=S(=O)(Cc1ccc(C(F)(F)F)cc1)c1c[nH]c2ccccc12	14.0	-0.1
COc1ccc(-c2n[nH]c(C)c2Oc2ccccc2)c(O)c1	32.0	-2.7
O=C1CCCC(=O)N1c1ccc(N2CCN(c3cccc(C(F)(F)F)c3)CC2)c([N+](=O)[O-])c1	13.0	-17.3
CNCC(=O)N1CCC(c2nc(-c3ccccc3)n[nH]2)CC1	6.1	17.0
Cc1cc2c3c(C)n(C)c(C)c3c(C)nn2c1	79.1*	4.8
O=C(Nc1ccccc1)c1cccc(I)c1	-9.9	2.0
CCc1ccc(NS(=O)(=O)c2cc(Cl)ccc2OC)cc1	-8.3	-11.6
COc1cccc(NC(=O)c2ccc(Cn3nc(C)c(Cl)c3C)o2)c1	5.0	-9.1
Cc1ccccc1CN1Cc2cccc3c2[C@H](C=CC3)CC1=O	99.9*	-2.6
CCC(C)NC(=O)C1(C)CCC(=O)N1Cc1ccc(F)cc1Cl (stereo unspecified)	2.0	-4.8
COc1cc(=O)n(-c2ccc(F)cc2)nc1C(=O)N1CCN(C(=O)c2ccco2)CC1	-12.2	-0.7
COc1cccc(C2CC(=O)Nc3cc(C)c(C)cc32)c1OC (stereo unspecified)	100.1*	-17.1
CCN1CCC2(CC1)N=C(c1ccc(F)cc1)CC(c1cc(Cl)ccc1O)N2 (stereo unspecified)	28.2	2.6
SMILES	mHTT-CaM PPI inh	Pf apPOL inh
COc1ccc(-c2n[nH]c(C)c2Oc2ccccc2)c(O)c1OC	48.2	-6.9
Cc1cccc(Nc2c([N+](=O)[O-])cc([N+](=O)[O-])c3cccnc23)c1	33.0	-4.5
COc1cccc(CC(=O)N2CCCC3(C2)Nc2ccccc2NC3=NC(C)(C)C)c1 (stereo unspecified)	78.3*	0.1
N#CCC(=O)c1ccc(Cl)cc1	13.5	1.2
CC(=O)Nc1nc(-c2cc3cc(Cl)cc(Cl)c3oc2=O)cs1	3.0	97.7*
Cc1ccc2nc(-c3cc(N=Cc4cccc([N+](=O)[O-])c4)ccc3O)[nH]c2c1	55.0*	4.1
Cc1cccc(C(=O)Nc2ccc(I)cc2)c1	-31.5	77.4*
CCN(Cc1ccccc1)C(=O)CN(C)S(=O)(=O)c1ccc2[nH]c3c(c2c1)CCCC3	64.7*	-2.8
CN(C)Cc1c(O)ccc2c1OC(=Cc1cccc(Cl)c1)C2=O	10.9	10.5
COc1ccc(/C=c2\sc3nncn3c2=O)cc1	4.0	-0.8
Cc1ccc(CNC(=O)CCC2CCCN(C(=O)Nc3ccc(C)cc3)C2)cc1 (stereo unspecified)	4.5	-8.0
CCC(=O)NC(c1ccc(OC)c(OC)c1)c1cc([N+](=O)[O-])c2cccnc2c1O (stereo unspecified)	100.2*	20.3
CCOc1ccc(C=Nc2cccc(C(F)(F)F)c2)c(O)c1	-1.0	4.5
COc1ccc(NC(=O)COc2ccccc2C)cc1Cl	-18.0	-9.3
Cc1ccc(-c2cc(C(=O)N3CCCCCC3)ccn2)s1	3.7	-5.4
COc1ccc(NC(=O)c2c(NC(=O)CN3CCCC3)sc3c2CCC3)c(OC)c1	-2.3	-6.8
CCOCN(C(=O)CSc1nc2ccccc2[nH]1)c1c(C)cccc1CC	15.0	-3.2
O=C(CC1CC1)NC1CCc2[nH]c3ccc(Cl)cc3c2C1 (stereo unspecified)	87.6*	2.1
CCn1c(-c2cccc(C(=O)NC3CCCCC3)c2)nc2cccnc21	-3.4	-6.1
CN(C)CC1CN(C(=O)c2n[nH]c3ccccc23)CC12CCOCC2 (stereo unspecified)	-7.1	-5.5
Cn1nc(C(=O)NCc2ccccc2)c2c1CCN(C(=O)Cc1ccc(F)cc1)C2	78.0*	-5.7
O=C(c1ccc(Cl)cc1)N1N=C(c2ccc([N+](=O)[O-])cc2)CC1(O)C(F)(F)F (stereo unspecified)	51.0*	-1.4
O=C(Cn1cccc1-c1nnc(C2CC2)o1)NCc1ccccc1	-5.8	-0.3
Clc1cccc(CN2CCN(c3cnn4c(C5CC5)nnc4c3)CC2)c1	18.1	0.6
CCN1CCN(C(=O)C2CCN(c3nnc(-c4ccc(OC)cc4)o3)CC2)CC1	8.2	-4.6
SMILES	mHTT-CaM PPI inh	Pf apPOL inh
O=C1C(=Cc2ccc3c(c2)OCO3)Oc2c1ccc1c2CN(Cc2ccccn2)CO1	100.2*	-37.5
CCN(CC)S(=O)(=O)c1ccc(-c2csc(=Nc3ccc(C)cc3)n2C)cc1	-1.0	-9.1
COCCc1noc(COC2CCCN(C(=O)c3ccncc3)C2)n1 (stereo unspecified)	-8.6	-1.7
Cc1sc2ccn(C)c(=O)c2c1C(=O)N1CCN(CC(C)C)CC1	13.9	0.2
CCOc1ccc(Nc2nc(-c3c(C)nc4cc(C)ccn34)cs2)cc1	67.1*	-26.0
O=C(O)c1ccc2c3c1C1C=CCC1CN3CC1CC=CC21 (stereo unspecified)	16.0	11.7
CCN1CCN(C(=O)Cn2cc(C)sc2=NC(=O)c2cccc(Cl)c2)CC1	13.0	0.1
CC(=O)C1=C(C)NC(SCC(=O)c2ccc([N+](=O)[O-])cc2)=C(C#N)C1c1ccccc1 (stereo unspecified)	59.4*	-4.0
CN(C)c1ccc(C(=O)N2CCc3cn(C)c4cccc(c34)C2)cc1	1.4	-3.7
CC(=O)Nc1cccc(N2CC(C(=O)Nc3ccc4c(c3)OCO4)CC2=O)c1 (stereo unspecified)	-2.4	0.6
COc1ccc(CCN2C(=O)CC(C(=O)O)SC2=Nc2ccc(F)cc2)cc1OC (stereo unspecified)	-2.0	-2.9
CC1CCCCN1S(=O)(=O)c1ccc(C(=O)Nc2nc3c(s2)Cc2ccccc2-3)cc1 (stereo unspecified)	21.0	-5.0
O=S(=O)(Cc1cccc(F)c1)N1CCC(CN2CCCCCC2)CC1	-0.9	-0.6
